Source: PubChem (Center for Chemical Genomics, University of Michigan)
Shown is part of a subset that was picked to be rich in hits.
Dicer inh: inhibitors of human Dicer processing of pre-microRNA. Q9UPY3. cat-ELCCA pre-miR-21 Dicer processing, chemiluminescence; hits give high values. z-score at 25 µM. hit rate 6% among 47,000. AID 1347074; in the data active = z-score above about 3, passing the limit was not always enough;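 also: higher signal means more uncleaved substrate so more Dicer inhibition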
Numbers stand for hits.

What do the screens show for `Cc1ccccc1Cn1c(SC(C)C(=O)O)nc2c1c(=O)n(C)c(=O)n2C` (stereo not drawn)?
Dicer inh: inactive

Results for CCOc1ccc(/C(O)=C2\C(=O)C(=O)N(c3nccs3)C2c2ccc(OC)c(OC)c2)cc1 (stereo not drawn) ?
Dicer inh: 3.6

How did Cc1cccc2nc(-c3cccs3)oc(=O)c12 do in these assays?
Dicer inh: inactive

How did CCOC(=O)C1=C(C)N2CCCN=C2S1 do in these assays?
Dicer inh: 3.3

Results for CC1(C)Cc2c(c(N3CCCC3)nc3sc4c(N5CCOCC5)ncnc4c23)CO1 ?
Dicer inh: inactive

What do the screens show for `COC(=O)c1ccc(S(=O)(=O)N(C)C2CCCCC2)o1`?
Dicer inh: inactive

How did O=C(CSC(=S)NNc1ccccc1)c1ccc(Cl)cc1 do in these assays?
Dicer inh: 3.1

What do the screens show for `Nc1ccc2nc(-c3cccnc3)[nH]c2c1`?
Dicer inh: inactive

Results for CNC(=O)Nc1ccc(C(C)(C)C)cc1Cl ?
Dicer inh: 5.1

How did O=[N+]([O-])c1ccc2c(c1)ncn2-c1ccccc1 do in these assays?
Dicer inh: inactive

What do the screens show for `O=C(O)CNC1CCS(=O)(=O)C1` (stereo not drawn)?
Dicer inh: inactive

How did O=S(=O)(Nc1ccc(Br)c2cccnc12)c1ccccc1 do in these assays?
Dicer inh: 4.7

How did Cn1cnc(S(=O)(=O)Nc2ccc(N3CCCCC3)cc2)c1 do in these assays?
Dicer inh: inactive

How did CC1(C(=O)O)CCC(C(=O)O)C1(C)C (stereo not drawn) do in these assays?
Dicer inh: inactive

What do the screens show for `S=c1nc2sc3c(c2c(Nc2ccccc2)[nH]1)CCCC3`?
Dicer inh: inactive

What do the screens show for `CSc1ccc(C2CC(=O)Nc3n[nH]c(-c4ccc(Cl)cc4)c32)cc1` (stereo not drawn)?
Dicer inh: inactive

What do the screens show for `CCCCCCNc1nc(CC)c2c(c1C#N)CC(C)(C)OC2`?
Dicer inh: inactive

How did COC(=O)CNC(=O)c1nc(SC)ncc1Cl do in these assays?
Dicer inh: inactive

Results for COc1ccc(C(=O)n2cc3c(n2)-c2cc(Cl)ccc2SC3)cc1 ?
Dicer inh: inactive

How did CN1C(=O)c2cccc3c(S(=O)(=O)NCCCC(=O)O)ccc1c23 do in these assays?
Dicer inh: inactive

What do the screens show for `c1cc(-c2nc3c4c5c(sc4ncn3n2)CCCCC5)ccn1`?
Dicer inh: inactive

Results for COc1ccc(-n2ncc(NC(=O)N3CCN(c4ccc(C(F)(F)F)cn4)CC3)c2C)cc1 ?
Dicer inh: inactive

Results for COc1ccc2cc(CCC(C)=O)ccc2c1 ?
Dicer inh: inactive

What do the screens show for `COc1cccc(/C=C2\N=C(SC)SC2=O)c1`?
Dicer inh: inactive

Results for COc1ccc(C2=NN3C(C2)c2cc(Br)ccc2OC3c2cccnc2)cc1 (stereo not drawn) ?
Dicer inh: 4.2

Results for CCOC(=O)c1sc(SC(C)CC)c(C#N)c1-c1ccc(Cl)cc1 (stereo not drawn) ?
Dicer inh: inactive

Results for CCOC(=O)c1c(NC(=O)CN(CC)CC)sc2c1CCCC2 ?
Dicer inh: inactive

What do the screens show for `CCOc1cccc(=O)c2c(C)n(-c3ccc(C)cc3)c(C)c12`?
Dicer inh: inactive

What do the screens show for `CCN(C(=O)c1c(C(F)(F)F)ccnc1NC)c1c(C)cccc1C`?
Dicer inh: inactive

Results for CCOC(=O)NC(=S)c1ccc(OC)cc1 ?
Dicer inh: inactive

How did CCN(C(=S)Nc1ccc(C)cc1)c1ccccc1 do in these assays?
Dicer inh: inactive

Results for Cn1c2c(c(=O)[nH]c1=O)C(c1ccc(OCc3ccccc3)cc1)C1=C(N2)c2ccccc2C1=O (stereo not drawn) ?
Dicer inh: inactive

Results for O=C(Nc1ccc(Cc2ccc(NC(=O)c3cccc([N+](=O)[O-])c3)cc2)cc1)c1cccc([N+](=O)[O-])c1 ?
Dicer inh: inactive

How did O=C1CCCC2=C1C(c1cccc(O)c1)n1ncnc1N2 (stereo not drawn) do in these assays?
Dicer inh: inactive

Results for CCOC(=O)C1=C(C)NC2=C(C(=O)CC(C)(C)C2)C1c1ccc(F)cc1 (stereo not drawn) ?
Dicer inh: inactive

What do the screens show for `c1ccc(-n2ncnc2-c2csc(-c3ccncc3)n2)cc1`?
Dicer inh: inactive

How did COC(=O)c1ccc(CN(C(C)=O)C(=O)Nc2ccc(C(=O)OC)cc2C)cc1 do in these assays?
Dicer inh: inactive

How did O=C(O)c1ccc2nc(-c3ccccc3)sc2c1 do in these assays?
Dicer inh: 3.75

Results for Cn1c(=O)[nH]c(=O)c2c1nc(N)n2CCOc1ccccc1 ?
Dicer inh: inactive

Results for O=C(Nc1sc2c(c1C(=O)Nc1ccccc1)CCCCC2)c1ccco1 ?
Dicer inh: inactive

Results for O=C1OC(c2ccc(Cl)cc2)=N/C1=C/c1cccc([N+](=O)[O-])c1 ?
Dicer inh: 3.63

How did CCOC(=O)C1=C(C)NC2=C(C(=O)CC(c3ccccc3)C2)C1c1ccc(O)c(OCC)c1 (stereo not drawn) do in these assays?
Dicer inh: inactive

How did O=S(=O)(Oc1cc(Cl)cc(Cl)c1)c1ccc(Cl)c(Cl)c1 do in these assays?
Dicer inh: inactive

How did CC(C)(C)OC(=O)NCCCNC(=S)Nc1ccc2c(c1)OCCO2 do in these assays?
Dicer inh: inactive

What do the screens show for `CC1CCc2c(sc3[nH]c(=S)n(-c4ccccc4)c(=O)c23)C1` (stereo not drawn)?
Dicer inh: inactive

Results for Cc1nonc1NC(=O)OC(C)C ?
Dicer inh: inactive

Results for COc1cccc(OC)c1CN(C)C(=O)c1cnc(OC(C)C)cc1C(F)(F)F ?
Dicer inh: inactive

Results for CCOc1ccc(C2C(C(=O)OC)=C(C)NC3=C2C(=O)c2ccccc23)cc1 (stereo not drawn) ?
Dicer inh: inactive

What do the screens show for `CN(NC1OC(=O)c2ccccc21)c1ncc(Cl)cc1C(F)(F)F` (stereo not drawn)?
Dicer inh: inactive

Results for NC(=O)C1CCN(C(=S)NC2CC3C=CC2C3)CC1 (stereo not drawn) ?
Dicer inh: inactive

Results for O=c1[nH]c2sc(-c3ccccc3)cc2c(=O)n1-c1ccccc1 ?
Dicer inh: inactive

How did Clc1ccc(CN2CCN(Cc3ccccn3)CC2)cc1 do in these assays?
Dicer inh: inactive

What do the screens show for `N#Cc1c(NC(=O)CSc2ccc(Cl)cc2)sc2c1CCC2`?
Dicer inh: inactive

Results for CC(C)C1Oc2ccccc2C2CC(c3ccccc3O)=NN21 (stereo not drawn) ?
Dicer inh: 5.6

What do the screens show for `CCOC(=O)N1CCN(CC(O)COc2c(C)cc(C)cc2C)CC1` (stereo not drawn)?
Dicer inh: 3.3

What do the screens show for `O=C1N/C(=N/N=C\c2[nH]ncc2Br)SC1c1ccccc1` (stereo not drawn)?
Dicer inh: 3.36

Results for O=C(/C=C/c1ccccc1)NC(=S)Nc1ccc(OC(F)(F)F)cc1 ?
Dicer inh: inactive

How did O=C(O)C1CC(=O)N(CCc2ccc(Cl)cc2)C1 (stereo not drawn) do in these assays?
Dicer inh: inactive

What do the screens show for `CSCc1nnc(-c2cccc([N+](=O)[O-])c2)o1`?
Dicer inh: inactive

How did COc1ccc(Cl)cc1NC(=O)Nc1nnc(C2CC2)s1 do in these assays?
Dicer inh: inactive

What do the screens show for `CCNC(=S)NNC(=O)c1oc2nc(-c3ccccc3)cc(-c3ccco3)c2c1N`?
Dicer inh: inactive

Results for Nc1nc(N2CCOCC2)ncc1S(=O)(=O)c1ccc(Cl)cc1 ?
Dicer inh: 3.9
